Holding throughout (assay): PBM binding z-score (relative to random genomic background probes); higher = stronger binding; sequences stand for … in GC…GCGATTGACAGCGTAGAATGAAGG
In assay [1] the test system is RARb homodimer (NR concentration 270 nM). The gist of the method:
(§1)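 Ligand-free nuclear receptor dimers were applied to custom Agilent 4×180K protein-binding microarrays whose double-stranded probes carried direct-repeat seeds, single-nucleotide variants, half-site ablations and random human genomic background sequences in 34-nt variable regions. Incubation lasted 1 h. Binding z-scores were computed against the random background probes from regression-normalized fluorescence.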

For assay [2], the system named is RARg:RXRa (NR concentration 270 nM, RXRa partner concentration 90 nM). Put shortly: as §1
Assay [3] has as its system RARg homodimer (NR concentration 270 nM). The gist of the method: as §1
Assay [4] deals with RXRa DBDmut IVT, anti-RXR (DBD mutation: RXRa K156A/R161A, NR concentration 90 nM). The gist of the method: as §1
For assay [5], the system named is RXRa homodimer (NR concentration 180 nM). Put shortly: as §1
Assay [6] relates to THRa:RXRa (NR concentration 90 nM, RXRa partner concentration 90 nM). The gist of the method:
as §1

The test system of assay [7] is THRa homodimer (NR concentration 90 nM). The gist of the method:
as §1

The subject of assay [8] is VDR homodimer (NR concentration 270 nM). The gist of the method: as §1

This passage reports PBM binding z-score results from the supplement of paper PMC6555819.

In the case of AGTCAAAGTTCATGACGAGGTAACGTAAAGCACG, the PBM binding z-score in assay [1] was 3.83; in assay [2] it was 6.13; in assay [3], 5.76; in assay [4] it was 4.29; in assay [5] it was 4.9; in assay [6], 4.23. Besides, the PBM binding z-score in assay [7] was found to be 1.02; in assay [8], 4.11.

Regarding CCGAGTGGGGCAGAAAGGTTACCATACCATCCGG, the PBM binding z-score in assay [1] is 2.09; in assay [2], 1.63; in assay [3], 1.23; in assay [4], -0.568; in assay [5] it was 1.76; in assay [6], 0.899. For the same sequence, the PBM binding z-score is -0.05 in assay [7] and 0.0724 in assay [8].

TCTGCTAGGTCAATGATGGTCAGCTAATCTGCTA: the PBM binding z-score was 2.75 in assay [1]; 3.45 in assay [2]; 4.62 in assay [3]; 1.11 in assay [4]; 1.89 in assay [5]; 2.59 in assay [6]. In addition, the PBM binding z-score in assay [7] is 0.321; in assay [8], -0.294.

In the case of CCGACTGGGACATAAGGTTACCATAAGCCAGCCC, the PBM binding z-score in assay [1] is 1.42; in assay [2] it was 0.813; in assay [3] it was 0.738; in assay [4], -0.237; in assay [5], 1.01; in assay [6], 2.26. Also, the PBM binding z-score was 1.7 in assay [7] and -0.0177 in assay [8].

Regarding ATCGAAAGGTCGAAGGTTAGTATACCCACCCGAA, the PBM binding z-score was 2.72 in assay [1]; 4.38 in assay [2]; 3.94 in assay [3]; 1.41 in assay [4]; 5.38 in assay [5]; 2.19 in assay [6]. The PBM binding z-score in assay [7] is 0.185; in assay [8], 0.865.

For the sequence TCGAGTAGCTTACCAATGGGGCATTCAGCTTTCT, the PBM binding z-score is -0.454 in assay [1]; -0.745 in assay [2]; -0.826 in assay [3]; 0.345 in assay [4]; -0.307 in assay [5]; -1.44 in assay [6]. Further, the PBM binding z-score was -0.855 in assay [7] and -0.692 in assay [8].

In the case of TCAGACAGGTGAAGGTACCTCAGGTACGCAGTCG, the PBM binding z-score in assay [1] was 0.421; in assay [2], 0.412; in assay [3], 0.332; in assay [4], 1.1; in assay [5], 1.05; in assay [6], 0.941. Further, the PBM binding z-score in assay [7] came to 0.205; in assay [8], 0.0555.
